Compound activity from PubChem BioAssay.
The list is not random: actives were taken first. Their share in the collection is about 0.84%.
SRC2 inh: inhibits human steroid receptor coactivator 2; Q15596; HEK293 GAL4-SRC2 luciferase reporter, luminescence; inhibition, % at 9 µM; 370,000 compounds, 0.17% hits; AID 651957;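 active means inhibition above the mean inhibition of all tested compounds plus 3 SD, set per campaign, cut at about 52% in these data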;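 further: 0% = DMSO treated cells and 100% = cells given Gossypol at 36 µM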
SRC1 inh: inhibits human SRC1 coactivator. 360,000 compounds, 0.12% hits. inhibition, % at 3.6 µM. AID 588354. HEK293 GAL4-SRC1 luciferase reporter, luminescence;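 active means inhibition above the campaign mean plus 3 SD, with each screening campaign given its own cutoff, cut at about 60% in these data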;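 further: 0% = DMSO treated cells and 100% = gossypol at 36 µM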
SRC3 inh: human NCOA3 inhibition | Q9Y6Q9 | HEK293 GAL4-SRC3 luciferase reporter, luminescence | inhibition, % at 3.6 µM | 360,000 compounds, 0.17% hits | AID 588352;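 active means inhibition above a per-campaign cutoff, the mean of all compounds plus 3 SD, cut at about 60% in these data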;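 further: 0% = DMSO-treated cells and 100% = gossypol-treated cells at 36 µM; higher means less SRC3-driven luciferase light from the GAL4 reporter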
NR2F2 inh: inhibitors of human COUP-TFII (NR2F2). AID 686940. inhibition, % at 8.6 µM. 370,000 compounds, 0.7% hits. HEK293T NGFI-A luciferase reporter, luminescence. P24468;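 active means inhibition above a per-plate cutoff, mean inhibition of test wells between control levels plus 3 SD, cut at about 38% in these data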;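 further: cells cotransfected with COUP-TFII expression vector driving the NGFI-A reporter; 0% = median of COUP-TF2 test wells and 100% = reporter-only cells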
Target sequence (P24468 whole entry, looked up): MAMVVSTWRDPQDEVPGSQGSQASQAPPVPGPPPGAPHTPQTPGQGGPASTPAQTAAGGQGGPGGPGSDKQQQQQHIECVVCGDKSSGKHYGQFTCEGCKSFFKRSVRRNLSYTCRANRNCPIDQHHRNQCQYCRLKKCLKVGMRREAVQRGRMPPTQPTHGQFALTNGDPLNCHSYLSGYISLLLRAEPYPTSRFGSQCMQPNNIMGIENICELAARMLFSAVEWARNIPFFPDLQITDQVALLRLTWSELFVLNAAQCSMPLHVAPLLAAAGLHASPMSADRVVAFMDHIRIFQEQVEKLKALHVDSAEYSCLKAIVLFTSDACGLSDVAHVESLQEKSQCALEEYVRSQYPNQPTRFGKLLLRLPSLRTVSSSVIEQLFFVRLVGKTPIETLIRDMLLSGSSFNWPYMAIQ
LRH-1 inv ag: suppresses constitutive activity of human LRH-1; O00482; HEK293T StAR-luciferase reporter, LRH-1 transfected, 24 h; inhibition, % at 3.6 µM; 360,000 compounds, 0.13% hits; AID 602396;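 active means inhibition above the mean inhibition of all tested compounds plus 3 SD, cut at about 73% in these data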;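 further: 0% = DMSO wells and 100% = reporter-only cells lacking LRH-1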
VP16 Luc counter: counter-screen for COUP-TFII antagonists: inhibitors of VP16; shares compounds with NR2F2 inh; HEK293 Gal4-VP16 luciferase reporter, luminescence; inhibition, % at 8.5 µM; 2,500 compounds, 25% hits; in the data active means inhibition above about 13%
COUP-TFII conf: COUP-TFII (NR2F2) inhibition, confirmation assay. shares compounds with NR2F2 inh. HEK293 NGFI-A luciferase reporter, luminescence. inhibition, % at 8.5 µM. 2,500 compounds, 45% hits;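 active means mean inhibition over three repeats above a set limit taken from the earlier primary screen, cut at about 38% in these data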;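 further: 100% = cells given the luciferase reporter alone without the COUP-TF2 vector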
The depositor's hits bear a star; nt = no result given; ! = not confirmed by another sample.

SMILES	SRC2 inh	SRC1 inh	SRC3 inh	NR2F2 inh	LRH-1 inv ag	VP16 Luc counter	COUP-TFII conf
Cn1c(=O)c2c(c3ccccc31)OC(C)(C)C=C2	10.8	nt	nt	2.5	nt	nt	nt
CC1CCN(C(=O)c2ccc3c(c2NCCO)C(=O)c2ccccc2C3=O)CC1	17.2	0.7	7.5	1.9	-4.5	nt	nt
CC(C)(C)OC(=O)NCCCCCNC(=O)c1[nH]cnc1C(=O)N[C@@H](CCCCNC(=O)OC(C)(C)C)C(=O)OC(C)(C)C	nt	21.9	1.6	nt	29.4	nt	nt
CN1N=C(C(=O)NC2CCCc3c2cnn3-c2ccc(F)cc2F)CCC1=O (centres undefined)	7.3	19.6	22.5	16.9	-0.5	nt	nt
COc1cc(-c2cnc3c(NC=O)cc(-c4cccc(C(F)(F)F)c4)cn23)cc(OC)c1OC	3.7	2.7	12.1	40.6*	-2.0	1.8	27.1
Cc1c(Cl)cccc1NC(=O)N1CCCN(c2nc(-c3ccccc3)ns2)CC1	13.5	14.0	30.0	56.8*	23.4	8.5	50.9*
COc1cccc(C2=Cc3ccc(F)cc3C(CC(C)=O)N2c2ccc(-c3cncnc3)cc2)c1 (centres undefined)	-21.1	nt	nt	-25.4	3.9	nt	nt
O=C(NNC1CC(=O)N(c2cccc(Cl)c2)C1=O)c1cccs1 (centres undefined)	-5.4	-12.9	-9.1	-6.9	-37.1	nt	nt
COC(=O)C1CN(Cc2ccc(C)cc2)CCS(=O)(=O)N1Cc1cn(Cc2ccc(C)cc2)nn1 (centres undefined)	-22.6	nt	nt	-3.0	nt	nt	nt
CC(=O)c1ccc(N2CCN(S(=O)(=O)c3ccc4c(c3)CC(C)N4C(C)=O)CC2)cc1 (centres undefined)	5.4	12.8	18.9	58.9*	40.5	-2.1	44.3*
O=C(Nc1ccccc1Cl)N1CCCN(c2nc(-c3ccccc3)ns2)CC1	24.1	15.8	19.9	9.0	-16.4	nt	nt
CC(=O)N1c2ccc(S(=O)(=O)N3CCC(C(=O)N4CCC(C)CC4)CC3)cc2CC1C (centres undefined)	-17.1	-24.7	13.6	8.2	-14.7	nt	nt
COC(=O)[C@]12C[C@H](CC(=O)NCc3ccccc3)C(=O)N(CCC3=CCCCC3)C1=C[C@H](COCc1ccccc1)O[C@@H]2C	-14.3	nt	nt	10.8	nt	nt	nt
C=CCC12C[C@@]3(O[C@H](c4ccc(C(F)(F)F)cc4)N=C3C[C@H](c3ccc(OC)cc3)[C@H]1C)N(Cc1ccc3c(c1)OCO3)C2=O	-20.6	nt	nt	8.2	nt	nt	nt
COC(=O)[C@]12C[C@H](CC(=O)NCCCCc3ccccc3)C(=O)N(CCC3=CCCCC3)C1=C[C@H](C(C)C)O[C@@H]2C1CC1	0.6	nt	nt	1.1	nt	nt	nt
O=C(Cc1c[nH]c2ccccc12)Nc1ccc(Nc2cccnc2)c(-c2ccc(-c3ccccc3)cc2F)c1	28.8	nt	nt	-4.4	nt	nt	nt
O=C1c2cccc(OCc3ccc(F)cc3)c2CCN1Cc1ccc(F)cc1	19.0	31.4	31.7	57.8*	15.9	0.8	43.5*
COc1ccc(N2CCN(S(=O)(=O)c3ccc4c(c3)NC(=O)C(C)S4)CC2)cc1 (centres undefined)	20.2	5.7	3.8	41.6*	9.8	-7.8	10.9
O=C(c1cc2ccccc2o1)N1CCN(C/C=C/c2ccccc2)CC1	-8.0	-6.2	13.7	38.3*	5.9	-3.0	3.2
COC(=O)C1=C(C)N(C)C(=NCc2cccc(C(F)(F)F)c2)NC1c1ccc(F)cc1 (centres undefined)	-18.3	nt	nt	-2.2	nt	nt	nt
Cc1cc(=O)oc2cc(OCC(=O)OCC(=O)Nc3ccccc3Br)ccc12	-18.2	-6.1	15.7	54.7*	11.1	-8.8	1.1
CCNS(=O)(=O)c1ccc(CCC(=O)N2CCN(Cc3ccccc3)CC2)cc1	23.2	-12.2	12.8	7.3	8.4	nt	nt
COCCN1C(=O)[C@H]2C[C@@]13O[C@H](c1ccccn1)N=C3CC1c3ccccc3C[C@@]12C (some centres undefined)	-0.8	nt	nt	-10.2	nt	nt	nt
COC(=O)[C@@H](Cc1ccc(O)cc1)NC(=O)[C@H]1O[C@@H](n2cnc3c(=O)[nH]c(N)nc32)[C@H](O)[C@@H]1O	-2.1	nt	nt	-16.8	nt	nt	nt
CC(C)(C)c1ccc(Oc2ccc(NC(=O)c3ccco3)cn2)cc1	40.8	-1.9	31.7	42.9*	-7.1	29.4*	59.2*
SMILES	SRC2 inh	SRC1 inh	SRC3 inh	NR2F2 inh	LRH-1 inv ag	VP16 Luc counter	COUP-TFII conf
COc1ccc(Cl)cc1NS(=O)(=O)c1cccc(C(=O)NC2CCN(Cc3ccccc3)CC2)c1	27.4	-2.9	29.6	47.7*	33.3	16.7*	32.9
CC(=O)N1c2ccc(S(=O)(=O)N3CCC(C(=O)Nc4cccc(C)n4)CC3)cc2CC1C (centres undefined)	24.5	14.7	17.8	54.1*	51.6	6.7	54.2*
COc1cc(NC(=O)c2cnc(N)o2)cc(C(=O)Nc2cccc(C(F)(F)F)c2)c1	13.4	7.8	5.1	66.1*!	14.3	-21.1	21.9
N#Cc1cc2ccccc2nc1SCC(=O)Nc1ccc(S(=O)(=O)N2CCCC2)cc1	14.4	-20.4	23.5	38.7*	-2.3	-7.8	2.0
Cc1onc(-c2ccccc2)c1C(=O)N1CCN(C(=O)C(=O)c2cccc(C(F)(F)F)c2)CC1	-2.8	nt	nt	9.0	nt	nt	nt
CN1CCCCC(NC(=O)CSc2ccccc2)C1=O (centres undefined)	-16.9	nt	nt	-0.8	nt	nt	nt
CC(C)=CCCC1=CC[C@H]2[C@@H](C1)C(C(C)C)=CC(=O)[C@@]2(C)O	21.4	nt	nt	-7.9	nt	nt	nt
O=C(Cc1ccc(Cl)cc1Cl)Nc1ccncc1	17.8	8.2	20.4	49.9*	58.3	-1.6	37.0
CCN(CC)S(=O)(=O)c1ccc(/C=C/C(=O)Nc2ccc(Br)cc2F)cc1	26.4	25.3	41.0	55.9*	32.9	0.2	69.8*
CC(C)c1[nH]nc2c1C(c1cccc(C(F)(F)F)c1)N(Cc1ccccc1)C2=O (centres undefined)	0.4	nt	nt	21.8	nt	nt	nt
COc1ccc(-c2cnc3c(NC(C)=O)cc(-c4cccc(NS(C)(=O)=O)c4)cn23)cc1OC	-2.8	-13.3	0.7	98.8*	17.5	-1.3	-7.9
CCCCCCC(=O)N(O)C1CC(=O)N(c2ccc(F)cc2)C1=O (centres undefined)	28.3	1.6	26.7	38.1*	-2.4	-4.1	44.4*
CCn1c(Cl)c(C=O)s/c1=N\S(=O)(=O)c1ccccc1	40.0	-154.7	18.4	51.3*	32.5	47.6*	36.0
Cc1cccc(NC(=S)NNc2ncc(C(F)(F)F)cc2Cl)c1	50.2	5.5	13.6	32.0	-5.9	nt	nt
COC(=O)c1ccc(COc2cccc3c2CCN(Cc2cccc(C)c2)C3=O)o1	-1.1	-1.7	8.3	37.9*	-9.0	-4.4	-0.8
CC(C)C[C@H](NC(=O)c1ccc(Cl)c(Cl)c1)C(=O)N1CCC[C@H]1C(=O)NCc1ccccc1	2.7	nt	nt	2.0	nt	nt	nt
Nc1[nH]c(C(=O)c2ccccc2)c(-c2ccc3ccccc3c2)c1C(=O)NC1CC1	-22.8	nt	nt	-4.4	nt	nt	nt
O=C(C1CC1)N1CCC(c2nc(-c3ccc(S(=O)(=O)NCC4CCCO4)cc3)no2)CC1 (centres undefined)	29.9	-2.9	32.0	45.4*	16.2	-4.1	20.3
CC(=O)N1c2ccc(S(=O)(=O)N(C)Cc3ccco3)cc2CC1C (centres undefined)	2.4	19.8	27.8	10.6	-1.3	nt	nt
